Assay results as given in PubChem BioAssay (NCATS).
Inconclusive results are not listed. Activity calls are given as the source filed them. Unless noted, calls follow the shape of the dose curve; as a rule, active = well fitted curve in either direction with a large enough effect (not every such curve was filed as active); inconclusive = small, poorly fitted or top-dose-only effect, or another doubt; inactive = flat fitted curve, though single readings scatter.

Key:
[1] = AP1 Signaling Pathway (AID 357); conditions: ME-180 AP-1-bla reporter, EGF-induced, beta-lactamase ratio, 5 h; at 17.2 µM (top of the series) unless noted;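 also: ME-180 reporter cells stimulated with EGF at its EC50 level; % is scaled to controls: 0 for no effect and ±100 for the full control effect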
In short: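 In this screen, ME-180 cells in Opti-MEM with 0.5% dialyzed FBS received EC50 EGF and compound titrations for 5 h. AP-1 reporter beta-lactamase was detected via CCF4 ratio, giving AC50 for positive and negative modulators.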

[2] = NFAT Signaling Pathway (AID 444); conditions: Jurkat NFAT-bla M1, carbachol, beta-lactamase ratio, 5 h; at 17.2 µM (top of the series) unless noted;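 also: carbachol stimulus at about its EC50 of 1 µM final; % is scaled to controls: 0 for no effect and ±100 for the full control effect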
In short: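 Read-out: CCF4 FRET ratio (460 nm/530 nm) after 1 h RT dye loading, used for %activity and AC50 from titration series. Cells: Jurkat NFAT-β-lactamase/M1 line, treated with compound plus 1 uM carbachol for 5 h, 37 °C.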

[3] = Stat Signaling Pathway (AID 446); conditions: ME-180 (cervical carcinoma) SIE beta-lactamase reporter, IL-6 stimulated, 5 h; at 17.2 µM (top of the series) unless noted;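 also: ME-180 cervical cancer cells given 40 pM IL-6 alongside compound; SIE-controlled beta-lactamase reporter measured as 460/530 nm FRET emission ratio; % is scaled to controls: 0 for no effect and ±100 for the full control effect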
In short: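 Emission at 460 and 530 nm (excitation 405 nm) reports SIE-controlled beta-lactamase in ME-180 cells. Cells received compound with 40 pM IL-6 for 5 hrs at 37 C; data scaled between 300 pM IL-6 and 125 nM JAK-inhibitor controls.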

[4] = molecular target: Glucocorticoid receptor (Homo sapiens) (UniProt P04150); assay: GR-GFP Redistribution (AID 450;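 active = compounds whose dose series gives a full or clear partial fitted curve of increased nuclear translocation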; also: potency is read from the fitted curve at half-maximal effect)
[5] = molecular target: Glucocorticoid receptor (Homo sapiens) (UniProt P04150); assay: GR-EFC Redistribution (AID 451; calls by dose curve; also: potency is read from the fitted curve at half-maximal effect); conditions: CHO-K1 GR-EFC translocation, beta-gal luminescence, 2 h
In short: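 Translocation of GR-ED fusion to nuclear EA restores b-gal, read by luminescence after 1 h room-temperature detection. Engineered CHO-K1 biosensor cells, 1,000/well, exposed 2 h at 37 C to titrations up to 46 uM final.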

[6] = molecular target: Mitogen-activated protein kinase 10 (Mus musculus) (UniProt Q61831); assay: JNK3 AlphaScreen Assay (AID 530);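 also: kinase came from lysate of stimulated human HepG2 cells; signal reports phosphorylation of biotinylated GST-cJun 1-79 at Ser73 with 10 µM ATP; % is scaled to controls: 0 for no effect and ±100 for the full control effect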
In short: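 Kinase buffer: 20 mM Tris-HCl pH 7.6, 10 mM MgCl2, 1 mM DTT, 0.1 mM Na3VO4, 0.01% Tween-20; ATP 10 uM. Substrate biotin-GST-cJun(1-79), enzyme from activated HepG2 lysates. Detection by Ser73 phospho-antibody AlphaScreen.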

[7] = molecular target: 3',5'-cyclic-AMP phosphodiesterase 4B (Homo sapiens) (UniProt Q07343); assay: qHTS Assay for Inhibitors of PDE-IV (AID 607; active = well fitted activation curve with a large enough effect in the main read-out, with a control signal flat, not every such curve was filed as active; also: % of control where 0% means no effect)
In short: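 The readout is membrane depolarisation from a cAMP-sensing CNG channel, detected with a potential dye at ex 535/em 590. Cells were HEK293-derived (endogenous PDE-IV) at 1000 cells/well, titrated up to 22.9 uM final.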

[8] = molecular target: Guanine nucleotide-binding protein G(i) subunit alpha-1 (Homo sapiens) (UniProt P63096); assay: qHTS Assay for Inhibitors of RGS12 GoLoco Motif Activity (Green Fluorophore) (AID 879; active = well fitted curve in the direction sought with a large enough effect; an effect the other way counts as inactive or inconclusive;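 also: 0% = labeled peptide with Gαi1 and full inhibition = labeled peptide alone without protein; negative values mean loss of peptide binding seen as reduced polarization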)
In short: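 A drop in FITC polarization marked displacement of the FITC-tagged RGS12 GoLoco peptide (10 nM) from Gαi1 (50 nM). Compounds were incubated 10 min at room temperature in Tris pH 7.5 buffer containing 150 mM NaCl, 0.1 mM GDP and 0.05% NP40; unlabeled peptide titration served as control.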

[9] = qHTS Assay for Identification of Small Molecule Antagonists for NFkB Signaling Pathway (AID 895; active = well fitted inhibition curve with a large enough effect in the signal ratio, with a control signal flat, not every such curve was filed as active; the % refers to the signal ratio; also: potency is read from the fitted curve at half-maximal effect)
In short: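 Beta-lactamase reporter read-out (460 and 530 nm emission ratio, 405 nm excitation, 2 hrs substrate loading RT) after 5 hr stimulation with 10 pM TNF alpha in compound-treated NFkB-bla ME-180 cells in low-serum medium.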

[10] = qHTS Assay for Identification of Small Molecule Agonists for Thrombopoietin (TPO) Signaling Pathway (AID 917; active = well fitted curve in the direction sought with a large enough effect; an effect the other way counts as inactive or inconclusive; also: % is scaled to controls: 0 for no effect and ±100 for the full control effect)
In short: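 Ba/F3 (mouse) + hTPO receptor + GpIIb-promoter luciferase; IL-3 withdrawn overnight; compound + 26 pM TPO (EC50), 24 hrs, 37 C, 5% CO2; Steadylite luminescence, 10 min RT.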

[11] = molecular target: Muscarinic acetylcholine receptor M1 (Rattus norvegicus) (UniProt P08482); assay: qHTS Assay for Antagonists of Acetylcholine Muscarinic M1 Receptor: Kinetic Measurement of Intracellular Calcium Response (AID 943; active = well fitted curve in the direction sought with a large enough effect; an effect the other way counts as inactive or inconclusive;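 also: Fluo-4 calcium signal as peak divided by basal fluorescence over 4 min; nearly all actives have a fitted effect of over 75% in size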)
In short: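 Quantitative HTS in CHO-M1 (rat receptor) cells: 10 min compound exposure ahead of 100 nM carbachol, Fluo-4 fluorescence followed 4 min, value expressed as peak-to-basal ratio.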

[12] = molecular target: Muscarinic acetylcholine receptor M1 (Rattus norvegicus) (UniProt P08482); assay: qHTS Assay for Antagonists of Acetylcholine Muscarinic M1 Receptor: Measurement of IP-One Response (AID 944; active = well fitted curve in the direction sought with a large enough effect; an effect the other way counts as inactive or inconclusive; also: nearly all actives have a fitted effect of over 75% in size)
In short: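 Antagonism was measured as loss of carbachol-driven (EC80) IP1 accumulation in CHO cells carrying rat M1, using a homogeneous IP-One TR-FRET kit read at 620 and 665 nm.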

[13] = molecular target: Pyruvate kinase (Leishmania mexicana) (UniProt Q27686); assay: qHTS Validation Assay for Inhibitors of Leishmania Mexicana Pyruvate Kinase (AID 945; active = well fitted curve in the direction sought with a large enough effect; an effect the other way counts as inactive or inconclusive;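 also: 0% = DMSO only neutral control wells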)
In short: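 Read-out: luminescence from PKLight stop/detection reagent, data normalized to DMSO. Reaction: 0.2 nM E451W LmPYK, 0.5 mM PEP, 0.1 mM ADP, pH 7.2, 1 h room temperature.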

[14] = molecular target: Pyruvate kinase PKM (Homo sapiens) (UniProt P14618); assay: qHTS Assay for Activators of Human Muscle Pyruvate Kinase (AID 954; active = well fitted curve in the direction sought with a large enough effect, not every such curve was filed as active;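 also: 0% = uninhibited enzyme and -100% = no enzyme or full thiadiazolimine inhibition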)
In short: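 PKM2, human, >95% pure, 0.1 nM; PEP 0.5 mM (Km), ADP 0.1 mM; 50 mM imidazole pH 7.2, 50 mM KCl, 0.01% Tween 20, 0.05% BSA; 1 h RT; luciferase luminescence readout.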

[15] = molecular target: Alpha-galactosidase A (Homo sapiens) (UniProt P06280); assay: Counterscreen for Glucocerebrosidase Inhibitors: qHTS Assay for Human alpha-Galactosidase at pH 4.5 (AID 992; active = well fitted curve in the direction sought with a large enough effect; an effect the other way counts as inactive or inconclusive; also: 0% is about no effect)
In short: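 Fluorogenic 4-MU alpha-D-galactoside (80 uM) hydrolysis, 2 nM enzyme, pH 4.5 citrate buffer + 0.005% Tween-20; 20 min RT; NaOH/glycine pH 10 stop; Ex365/Em440. Compounds titrated 0.7 nM–77 uM; Hill-equation AC50.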

Glucocorticoid receptor (Homo sapiens), sequence (P04150 whole entry, looked up, the tested form may be a part): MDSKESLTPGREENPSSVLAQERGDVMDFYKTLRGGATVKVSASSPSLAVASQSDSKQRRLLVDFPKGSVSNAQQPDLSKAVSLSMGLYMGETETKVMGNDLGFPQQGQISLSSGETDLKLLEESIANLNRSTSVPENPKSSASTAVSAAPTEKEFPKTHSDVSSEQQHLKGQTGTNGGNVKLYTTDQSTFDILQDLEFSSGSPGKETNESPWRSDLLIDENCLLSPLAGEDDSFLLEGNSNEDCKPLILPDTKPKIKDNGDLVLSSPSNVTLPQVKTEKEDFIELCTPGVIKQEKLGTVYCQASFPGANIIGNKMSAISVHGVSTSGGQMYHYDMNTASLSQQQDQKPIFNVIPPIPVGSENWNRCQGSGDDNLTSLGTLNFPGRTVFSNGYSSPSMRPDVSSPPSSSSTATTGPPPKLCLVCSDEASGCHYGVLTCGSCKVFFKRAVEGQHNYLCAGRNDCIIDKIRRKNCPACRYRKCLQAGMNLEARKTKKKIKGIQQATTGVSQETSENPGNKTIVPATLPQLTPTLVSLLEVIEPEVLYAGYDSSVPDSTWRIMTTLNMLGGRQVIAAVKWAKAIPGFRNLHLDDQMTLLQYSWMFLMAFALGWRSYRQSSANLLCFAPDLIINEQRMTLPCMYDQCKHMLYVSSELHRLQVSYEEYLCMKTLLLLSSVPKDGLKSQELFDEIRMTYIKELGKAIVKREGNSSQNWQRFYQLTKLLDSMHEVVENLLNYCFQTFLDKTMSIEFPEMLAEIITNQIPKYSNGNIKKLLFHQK
Muscarinic acetylcholine receptor M1 (Rattus norvegicus), sequence (P08482 whole entry, looked up): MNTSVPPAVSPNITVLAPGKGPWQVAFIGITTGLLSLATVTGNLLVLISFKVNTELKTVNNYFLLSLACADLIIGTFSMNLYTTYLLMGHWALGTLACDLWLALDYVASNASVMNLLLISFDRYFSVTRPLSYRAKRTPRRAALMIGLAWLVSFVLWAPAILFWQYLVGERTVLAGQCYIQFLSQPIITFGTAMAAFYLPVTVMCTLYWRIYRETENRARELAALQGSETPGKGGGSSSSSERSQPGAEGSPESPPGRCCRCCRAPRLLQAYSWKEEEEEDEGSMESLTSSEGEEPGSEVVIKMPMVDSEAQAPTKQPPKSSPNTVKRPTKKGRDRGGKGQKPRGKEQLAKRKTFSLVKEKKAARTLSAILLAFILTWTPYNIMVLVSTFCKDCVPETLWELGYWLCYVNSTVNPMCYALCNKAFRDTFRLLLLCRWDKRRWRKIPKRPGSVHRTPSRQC
Alpha-galactosidase A (Homo sapiens), sequence (P06280 whole entry, looked up): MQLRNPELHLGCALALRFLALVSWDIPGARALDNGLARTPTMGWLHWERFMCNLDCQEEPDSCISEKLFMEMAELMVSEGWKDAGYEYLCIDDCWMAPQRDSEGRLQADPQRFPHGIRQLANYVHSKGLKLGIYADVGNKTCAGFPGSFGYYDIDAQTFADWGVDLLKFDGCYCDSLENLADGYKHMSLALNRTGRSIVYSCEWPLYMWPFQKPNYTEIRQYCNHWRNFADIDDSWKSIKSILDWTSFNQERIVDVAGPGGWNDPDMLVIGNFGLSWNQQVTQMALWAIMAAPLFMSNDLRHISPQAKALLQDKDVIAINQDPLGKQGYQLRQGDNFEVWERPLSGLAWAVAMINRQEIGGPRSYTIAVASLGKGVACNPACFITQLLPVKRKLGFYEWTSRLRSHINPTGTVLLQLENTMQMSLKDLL
3',5'-cyclic-AMP phosphodiesterase 4B (Homo sapiens), sequence (Q07343 whole entry, looked up): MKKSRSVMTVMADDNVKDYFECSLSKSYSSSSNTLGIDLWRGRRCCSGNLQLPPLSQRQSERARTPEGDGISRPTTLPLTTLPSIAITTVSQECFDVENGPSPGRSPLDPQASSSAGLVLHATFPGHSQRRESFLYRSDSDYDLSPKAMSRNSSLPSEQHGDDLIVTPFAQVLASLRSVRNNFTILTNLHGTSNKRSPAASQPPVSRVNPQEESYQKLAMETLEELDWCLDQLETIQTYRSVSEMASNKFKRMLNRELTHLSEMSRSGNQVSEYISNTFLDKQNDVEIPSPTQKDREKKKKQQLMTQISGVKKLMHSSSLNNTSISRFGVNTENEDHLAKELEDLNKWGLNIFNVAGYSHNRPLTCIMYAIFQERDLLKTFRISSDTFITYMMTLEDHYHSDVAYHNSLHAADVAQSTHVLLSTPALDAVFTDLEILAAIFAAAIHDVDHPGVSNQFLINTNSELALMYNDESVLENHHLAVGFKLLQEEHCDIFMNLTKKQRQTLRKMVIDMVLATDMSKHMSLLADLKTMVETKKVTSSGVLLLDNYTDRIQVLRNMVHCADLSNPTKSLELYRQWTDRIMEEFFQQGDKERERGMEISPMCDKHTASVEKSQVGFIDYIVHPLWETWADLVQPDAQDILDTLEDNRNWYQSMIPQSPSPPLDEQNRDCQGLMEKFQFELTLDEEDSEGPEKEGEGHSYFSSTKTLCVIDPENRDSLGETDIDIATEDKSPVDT
Guanine nucleotide-binding protein G(i) subunit alpha-1 (Homo sapiens), sequence (P63096 whole entry, looked up): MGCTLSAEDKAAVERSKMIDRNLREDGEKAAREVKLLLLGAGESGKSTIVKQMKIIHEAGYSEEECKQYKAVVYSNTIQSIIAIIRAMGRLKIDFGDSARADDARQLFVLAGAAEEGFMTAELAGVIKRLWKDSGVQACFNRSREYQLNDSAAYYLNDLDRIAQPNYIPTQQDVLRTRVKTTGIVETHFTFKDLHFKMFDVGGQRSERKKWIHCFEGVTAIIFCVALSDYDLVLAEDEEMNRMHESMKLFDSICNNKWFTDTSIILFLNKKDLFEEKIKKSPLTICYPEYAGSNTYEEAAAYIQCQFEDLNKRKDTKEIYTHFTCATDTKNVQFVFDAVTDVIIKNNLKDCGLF
Pyruvate kinase PKM (Homo sapiens), sequence (P14618 whole entry, looked up): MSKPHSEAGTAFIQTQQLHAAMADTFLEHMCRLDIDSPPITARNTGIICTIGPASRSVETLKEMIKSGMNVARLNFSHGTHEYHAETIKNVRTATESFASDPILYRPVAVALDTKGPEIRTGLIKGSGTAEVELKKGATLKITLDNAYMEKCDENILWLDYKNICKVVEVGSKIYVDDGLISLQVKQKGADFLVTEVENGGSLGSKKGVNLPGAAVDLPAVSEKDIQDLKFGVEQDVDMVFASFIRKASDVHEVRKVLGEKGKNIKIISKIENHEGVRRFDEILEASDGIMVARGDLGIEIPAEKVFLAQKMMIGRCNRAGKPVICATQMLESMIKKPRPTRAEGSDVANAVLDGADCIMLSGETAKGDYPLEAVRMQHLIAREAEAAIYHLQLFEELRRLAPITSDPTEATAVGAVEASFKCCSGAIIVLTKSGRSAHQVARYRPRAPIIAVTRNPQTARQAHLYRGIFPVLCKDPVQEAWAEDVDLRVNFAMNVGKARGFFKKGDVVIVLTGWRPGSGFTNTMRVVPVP
Pyruvate kinase (Leishmania mexicana), sequence (Q27686 2-499 E452W): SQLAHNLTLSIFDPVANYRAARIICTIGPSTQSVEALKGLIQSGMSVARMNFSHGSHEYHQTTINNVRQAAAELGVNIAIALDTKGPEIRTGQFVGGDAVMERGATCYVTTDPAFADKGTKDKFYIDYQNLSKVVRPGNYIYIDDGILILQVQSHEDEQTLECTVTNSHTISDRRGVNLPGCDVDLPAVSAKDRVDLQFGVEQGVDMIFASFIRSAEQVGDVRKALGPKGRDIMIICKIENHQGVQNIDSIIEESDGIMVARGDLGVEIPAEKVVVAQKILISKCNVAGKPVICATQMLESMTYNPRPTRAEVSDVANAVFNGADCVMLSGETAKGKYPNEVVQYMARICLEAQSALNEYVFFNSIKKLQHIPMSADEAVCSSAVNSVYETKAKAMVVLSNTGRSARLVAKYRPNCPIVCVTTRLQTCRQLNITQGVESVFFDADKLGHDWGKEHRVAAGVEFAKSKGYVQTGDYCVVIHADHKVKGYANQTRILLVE

CCOc1ccc(/C(O)=C2/C(=O)C(=O)N(c3nc(C)c(C)s3)C2c2ccco2)cc1 (stereo unspecified)
inactive: activity change, negative = inhibition [1] -13.5% | activity change, negative = inhibition [2] 20.9% | activity, negative = inhibition [3] -19% | Potency [4] > 20.6 µM

Cc1cc(C)nc(NC2=NCC(=O)N2c2cccc(Cl)c2)n1
inactive: activity change, negative = inhibition [1] 3.62% | activity change, negative = inhibition [2] -0.714% | activity, negative = inhibition [3] 0.214% | Potency [4] > 20.6 µM

COc1cc(C)nc(Oc2ccc(=O)n(C)n2)n1
inactive: activity change, negative = inhibition [1] 8.82% | activity change, negative = inhibition [2] -8.27% | activity, negative = inhibition [3] 1.84% | Potency [4] > 20.6 µM

Cc1noc(COc2ccccc2OCC(O)CNC(C)(C)C)n1 (stereo unspecified)
inactive: activity change, negative = inhibition [1] 4.01% | activity change, negative = inhibition [2] -1.96% | activity, negative = inhibition [3] 1.99% | Potency [4] > 20.6 µM

COc1ccc(OC)c(C2/C(=C(\O)c3ccc(OC)c(Cl)c3)C(=O)C(=O)N2CCN(C)C)c1 (stereo unspecified)
inactive: activity change, negative = inhibition [1] 10.2% | activity change, negative = inhibition [2] 2.23% | activity, negative = inhibition [3] -6.77% | Potency [4] > 20.6 µM

Cc1nc(N2CCOCC2)c(C#N)c2c1COC(C)(C)C2
inactive: activity change, negative = inhibition [1] 0.635% | activity change, negative = inhibition [2] 2.49% | activity, negative = inhibition [3] 7.32% | Potency [4] > 20.6 µM

COc1ccc(C2/C(=C(/O)c3cnn(-c4ccccc4)c3C)C(=O)C(=O)N2CCN(C)C)cc1OC (stereo unspecified)
inactive: activity change, negative = inhibition [1] -0.291% | activity change, negative = inhibition [2] 18.7% | activity, negative = inhibition [3] -4.43% | Potency [4] > 20.6 µM

Cc1cc(OCCN2CCOCC2)nc2ccccc12
inactive: activity change, negative = inhibition [1] -9.97% | activity change, negative = inhibition [2] 23.5% | activity, negative = inhibition [3] 1.79% | Potency [4] > 20.6 µM

COc1nc(NS(=O)(=O)c2ccc(C)cc2)nc(C)c1Cl
inactive: activity change, negative = inhibition [1] 6.72% | activity change, negative = inhibition [2] -25.4% | activity, negative = inhibition [3] -5.69% | Potency [4] > 20.6 µM

CCCCC[C@H](O)CCCC(=O)O
active: Potency [9] 5.01 µM
inactive: activity change, negative = inhibition [1] -0.599% [at 38 µM] | activity change, negative = inhibition [2] -3.23% [at 38 µM] | activity, negative = inhibition [3] -28.6% [at 38 µM] | Potency [4] > 46 µM | Potency [5] > 46 µM | Potency [6] | Potency [7] | outcome [8] | Potency [10] | Potency [11] | Potency [12] | Potency [13] | outcome [14] | outcome [15]
